The record followed here is PubChem BioAssay AID1745847 (National Center for Advancing Translational Sciences (NCATS), 2022).

Structures are written as SMILES. Screen size: about 2,100 compounds; about 670 (32%) were called active. Not shown: some 50% with an inconclusive outcome. The list shows a part of the results. Values without a mark were called inactive. Calls come from the whole dose curve; as a rule, active = well fitted inhibition curve with a large enough effect; inconclusive = small, poorly fitted or top-dose-only effect; inactive = no such curve, though single readings can be large or run the other way.
% is set by controls: 0 for no effect and ±100 for the full control effect; potency is the fitted concentration of half-maximal effect.

The test can be described thus: CMV-Luciferase Counterscreen for Inhibitors of ATXN expression. Note: nearly all actives have a fitted effect of over 55% in size. To be noted: HEK-293 CMV-luciferase reporter, luminescence, 24 h; series mostly up to 57.5 µM; activity change, negative = inhibition: at the top concentration.
For `Cc1nc2ccccc2n1-c1nc(-c2ccco2)cc(C(F)(F)F)n1`, the “activity change, negative = inhibition” value is -23.8%. Turning to `CN1CCN(c2cc(-c3cc(O)c4ncccc4c3)ccn2)CC1`, the Potency was 14.1 µM (active). Consider `O=C(N/N=C/c1cc(Br)ccc1O)C(c1ccncc1)N1CCOCC1` (centres undefined), for which the Potency is 10 µM (active). Turning to `Cc1cc(C)c2nc(N(CCCN(C)C)C(=O)c3ccc4c(c3)OCCO4)sc2c1`, the Potency is 28.2 µM (active).

With `CCCCOc1ccc(C(=O)NNC(=S)NC(=O)CC)cc1`, the Potency was 2.51 µM (active). Consider `COc1ccccc1C(=O)Nc1nc(-c2ccc(S(=O)(=O)N3CCOCC3)cc2)cs1`, for which the Potency is 1.58 µM (active). Consider `CN(C)c1ccccc1-c1cc(NC=O)c2ncc(-c3cccc(C(F)(F)F)c3)n2c1`, for which the activity change, negative = inhibition is -12.7% [at 11.4 µM]. Turning to `COc1ccccc1N(CC(=O)N/N=C(\C)c1ccccc1O)S(=O)(=O)c1ccc(C)cc1`, the Potency was 11.2 µM (active). The same measure, in the same setting: under `CC1CC(C)C[N+](=C2C=C(N3CCCC3)CC(C)(C)C2)C1` (centres undefined) stands 0.794 µM (active); under `Cc1cc(C)cc(C(=O)N(NC(=O)Nc2ccc(Cl)cc2)C(C)(C)C)c1`, 22.4 µM (active). For the compound `CN(C)c1ccc(C(=O)N/N=C/c2cc(Br)cc(Br)c2O)cc1`, the Potency was 3.16 µM (active). For the compound `CN(C)CCNc1cccc2sc3ccc(O)cc3c(=O)c12`, the Potency is 14.1 µM (active). `COC(/C(=N/O)c1ccc(Cl)cc1)c1ccccc1` (centres undefined): the “activity change, negative = inhibition” value is -21.2%. As to `O=C(COc1ccc(F)cc1)N/N=C/c1cccc2cccnc12`, the Potency was 2.82 µM (active). With `CCN(Cc1ccccc1)S(=O)(=O)c1ccc(C(=O)Nc2nnc(C3CC3)o2)cc1`, the Potency is 2.24 µM (active). In the case of `CCOC(=O)C1CCN(c2ncnc3c2cnn3-c2ccc(Cl)cc2)CC1`, the Potency was 2.24 µM (active). Still for that read-out and setting: to `O=C1c2cccc3cc([N+](=O)[O-])cc(c23)C(=O)N1CCN1CCCC1` belongs 0.794 µM (active).

Consider `CCOC(=O)N1CCN(c2ncnc3c2[nH]c2ccc(F)cc23)CC1`, for which the Potency was 3.55 µM (active). On to `Cc1ccccc1OCC(=O)N/N=C/c1cccc2cccnc12`, for which the Potency was 15.8 µM (active). In the case of `COc1ccc(N2CCN(C(=O)c3cc4c(C)nc5ccccc5c4o3)CC2)cc1`, the Potency is 22.4 µM (active). Turning to `CC(C)C(=O)NC(c1cccc([N+](=O)[O-])c1)c1ccc2cccnc2c1O` (centres undefined), the Potency was 2.82 µM (active). As for `COc1ccc(/C(C)=N/NC(=O)c2cccc(S(=O)(=O)N3CCCC3)c2)c(O)c1`, the Potency is 3.98 µM (active). Same read-out and setting: to `O=C(Nc1ccc(Br)cc1)c1cccc(OC(=S)N2CCOCC2)c1` belongs 2 µM (active).

As to `Cc1cc(C)nc(NNS(=O)(=O)c2ccc(F)c(Cl)c2)n1`, the activity change, negative = inhibition was -15.9% [at 11.4 µM]. The same measure, in the same setting: to `Cc1cnc(NC(=O)CCCc2nc3ccccc3s2)s1` belongs 91.3%. Turning to `Cc1c(N=C2C=CC(=O)c3ccccc32)c(=O)n(-c2ccccc2)n1C`, the Potency is 31.6 µM (active). Regarding `COc1cc2c3nnc(-c4ccc(F)cc4)c-3cn(Cc3ccc(F)cc3)c2cc1OC`, the activity change, negative = inhibition is -11.8% [at 11.4 µM]. In the case of `Cc1nc(C(F)(F)F)c(C(=O)N/N=C(\N)c2ccccn2)s1`, the Potency was 10 µM (active). On to `Cc1c(N=C2N=C(NC(=O)Nc3ccc(Cl)cc3)c3ccccc32)c(=O)n(-c2ccccc2)n1C`, for which the “activity change, negative = inhibition” value was -6.01%. On the same count and under the same terms, under `O=C(Cn1c(=O)n(CC(=O)NCc2ccccc2)c2ccccc21)NCc1ccccc1` stands 22.5%. In the case of `C=CCOC(=O)C1=C(C)NC(SCC)=C(C#N)C1c1ccc(Cl)cc1` (centres undefined), the Potency was 20 µM (active). The same measure, in the same setting: under `Nc1nc(N)c2cc(Sc3ccc4ccccc4c3)ccc2n1` stands 10 µM (active). Turning to `COc1cccc(C=NNC(=O)c2ccncc2)c1O`, the Potency is 15.8 µM (active). Take `CN(C)CCCNc1nc2cc(-c3ccc(F)cc3)sc2c(=O)n1C`: the “activity change, negative = inhibition” value was -18.5%. Same read-out and setting: to `CN1CCN(c2ccc(S(=O)(=O)N3CCCCC3)cc2NC(=O)/C=C/c2ccc(Cl)c([N+](=O)[O-])c2)CC1` belongs -27% [at 11.4 µM].

With `COCc1ccc(CN2CCC(C(=O)Nc3cccc(-c4cccc(Cl)c4)c3)CC2)o1`, the Potency is 14.1 µM (active).

Consider `O=[N+]([O-])c1cc(O)c2ncccc2c1`, for which the Potency is 3.16 µM (active). For the compound `CC(=O)Nc1ccc(NC2=Nc3ccccc3N3C2=Nc2c(c(C)nn2-c2ccccc2)C3c2ccccc2)cc1` (centres undefined), the Potency was 1.12 µM (active). On to `CC1CCCCN1S(=O)(=O)c1ccc(C(=O)Nc2nnc(-c3ccncc3)o2)cc1` (centres undefined), for which the Potency was 8.91 µM (active).

Turning to `CCc1ccc(N2CC(C(=O)N/N=C/c3cc([N+](=O)[O-])ccc3O)CC2=O)cc1` (centres undefined), the Potency is 10 µM (active). Same read-out and setting: under `OC(c1cc(-c2cccc(Cl)c2)nc2ccccc12)C1CCCCN1` (centres undefined) stands 22.4 µM (active). As for `O=C(NCCc1cn2ccccc2n1)c1cc(COc2ccc3ncccc3c2)on1`, the Potency was 14.1 µM (active). The same measure, in the same setting: under `CCCCCCn1c2c(c(=N)c3c1CCC3)CCC2` stands 2.51 µM (active). Consider `CCN(CC)c1nc(-c2ccccn2)nc(-c2ccccc2)c1C#N`, for which the Potency is 7.08 µM (active). For `CN(C)C(=O)c1cccc(-c2cnc3c(NC=O)cc(-c4ccc(F)cc4)cn23)c1`, the activity change, negative = inhibition is 49.3% [at 11.4 µM].

Turning to `COc1cccc(/C=C2/SC(=S)N(CCCC(=O)Nc3ccc(O)cc3)C2=O)c1`, the Potency is 3.16 µM (active). With `c1nc(CCO[C@H]2CCCCO2)cc2cc3c(cc12)OCO3`, the Potency is 3.16 µM (active).

As to `COc1cc(C#Cc2c(-c3cncn3C)n(C)c3ccc(-c4cnc(OC)nc4)cc23)cc(OC)c1`, the Potency was 3.55 µM (active).

Turning to `O=[N+]([O-])c1c(Nc2ccccn2)cc(Cl)c2nonc12`, the Potency is 11.2 µM (active). As to `Cc1cccc(N=C2NN=C(c3c(C)[nH]c4ccccc34)CS2)c1`, the Potency was 12.6 µM (active).

As to `O=C(NCc1ccco1)/C(=C/c1cccc(C(F)(F)F)c1)c1nc2ccccc2[nH]1`, the activity change, negative = inhibition is -12% [at 11.4 µM]. Turning to `Cc1ccc(SC2=C(Sc3ccc(C)cc3)C(=O)c3ccccc3C2=O)cc1`, the “activity change, negative = inhibition” value is 68.6%. For the compound `CC(=O)NC(c1ccc(C(C)C)cc1)c1ccc2cccnc2c1O` (centres undefined), the Potency is 1.26 µM (active). Turning to `O=C(CSCC(=O)Nc1ccccc1)N/N=C/c1c(O)ccc2ccccc12`, the Potency is 0.501 µM (active). In the case of `COc1ccc(/C=N/NC(=O)c2cccc([N+](=O)[O-])c2)c2ccccc12`, the activity change, negative = inhibition is -1.17% [at 11.4 µM]. As for `COc1ccc(Cc2nnc(N/N=C/c3ccccc3O)[nH]c2=O)cc1OC`, the Potency was 1.41 µM (active). `O=C(N/N=C/c1c(O)ccc2ccccc12)c1cccc(C(F)(F)F)c1`: the Potency was 2.82 µM (active).

On to `COc1ccc(Nc2nc(N3CCCC3)c3ccccc3n2)cc1`, for which the Potency is 10 µM (active). Take `Cc1nnc(SCC(N)=O)n1CC1CCCO1` (centres undefined): the “activity change, negative = inhibition” value is -6.37%.

Consider `CC1(C)Cc2c(c(-c3ccco3)nc3sc4c(NCCN5CCOCC5)ncnc4c23)CO1`, for which the “activity change, negative = inhibition” value is 7.14%.

Take `CN(c1ccccc1)S(=O)(=O)c1ccc(C(=O)Nc2nnc(-c3ccc(F)cc3)o2)cc1`: the Potency is 10 µM (active). Consider `O=C(Nc1nc(-c2ccccc2)cs1)c1ccccc1NS(=O)(=O)c1ccc(F)cc1`, for which the Potency was 1 µM (active). For the compound `CSCC[C@H](NC(=O)OC(C)(C)C)C(=O)N/N=C/c1cccc2cccnc12`, the “activity change, negative = inhibition” value was -26.9%. With `N#Cc1c(N)n(C2OC(CO)C(O)C2O)c2ncnc(N)c12` (centres undefined), the “activity change, negative = inhibition” value was -38.9%. In the case of `CC1CCN(Cc2c(C(=O)N/N=C/c3cc(Br)ccc3O)nnn2-c2nonc2N)CC1`, the Potency was 0.447 µM (active). As for `CC(C)(C)c1ccc(C(=O)N2CCCCCC2=O)cc1`, the Potency is 5.01 µM (active). Take `CC(C)C[C@H](NC(=O)c1[nH]cnc1C(=O)Nc1ccc(CNC(=O)OC(C)(C)C)cc1)C(=O)OCc1ccccc1`: the activity change, negative = inhibition is -24.4% [at 11.4 µM]. As for `CCc1ccc(NC(=O)COc2ccc(/C=C(/C#N)c3nc4ccccc4[nH]3)cc2OC)cc1`, the Potency was 3.55 µM (active). Still for that read-out and setting: under `O=C(NCc1ccccc1)c1ccc(C(=O)N(C2CCCCC2)C2CCCCC2)cc1` stands 31.6 µM (active). For the compound `COc1ccc(C(=O)NCC(=O)N/N=C/c2ccc([N+](=O)[O-])s2)cc1OC`, the Potency was 12.6 µM (active).

In the case of `CN(C)c1ccc(Cc2cc3c(O)ccc(O)c3cc(Cc3ccc(N(C)C)cc3)c2=O)cc1`, the activity change, negative = inhibition was -9.62% [at 11.4 µM]. For `COC(=O)c1ccc(C(=O)Nc2cc(Cl)ccc2Cl)cc1NC(=O)c1ccc(N(C)C)cc1`, the activity change, negative = inhibition is -1.02% [at 11.4 µM]. With `CCn1c2ccccc2c2cc(NC(=O)COC(=O)c3cccc(S(=O)(=O)NC)c3)ccc21`, the “activity change, negative = inhibition” value is 21.7%. On the same count and under the same terms, to `CN(C)CCC(c1ccc(Br)cc1)c1ccccn1` (centres undefined) belongs -17.1%. On to `CC(C)[C@H](CO)Nc1nc(NCc2ccc(S(N)(=O)=O)cc2)c2ncn(C(C)C)c2n1`, for which the activity change, negative = inhibition is 41.8% [at 11.4 µM]. For `CCCCOc1ccc(C(=O)NNC(=O)c2cnccn2)cc1OC`, the Potency was 10 µM (active). Turning to `Cc1cccc(OCCSc2nc3ncnc(N)c3[nH]2)c1`, the “activity change, negative = inhibition” value was -5.15%. For the compound `COc1ccc(C(=O)Cn2c(C(=O)/C=C/c3ccccc3)nc3ccccc32)cc1`, the activity change, negative = inhibition was 92.9% [at 11.4 µM]. As for `CCc1nc(N)nc(N)c1-c1ccc(N(C)Cc2ccccc2)c([N+](=O)[O-])c1`, the Potency was 0.501 µM (active). For the compound `Cc1cccc2c1-c1sc(C(=O)Nc3ccccc3N3CCN(C)CC3)cc1CO2`, the Potency is 22.4 µM (active).

For the compound `O=C(Nc1ccc(Cl)cc1)Nc1nc(-c2sccc2Br)cs1`, the “activity change, negative = inhibition” value was -3.64%. Turning to `O=C(CNC(=O)c1cccc(F)c1)N/N=C/c1cc(Br)ccc1OC(=O)/C=C/c1ccco1`, the Potency was 4.47 µM (active).

Consider `C(=N\NC(=Nc1ccccc1)c1ccccn1)/c1ccccn1`, for which the “activity change, negative = inhibition” value was -1.1%. For `Cn1c(CO)cnc1S(=O)(=O)Cc1ccc([N+](=O)[O-])cc1`, the “activity change, negative = inhibition” value was -3.42%.

As for `CCn1c(CCC(=O)Nc2nc3c(s2)CCCC3)nc2cc(S(=O)(=O)N(C)C)ccc21`, the activity change, negative = inhibition is 4.42% [at 11.4 µM]. Consider `CN(C)c1ccc2c(c1)OC(N)=C(C#N)C2c1cccc(F)c1` (centres undefined), for which the “activity change, negative = inhibition” value was -18.1%. Consider `Cc1cc(C)c2nc(NNC(=O)c3ccc(S(=O)(=O)N4CCc5ccccc5C4)cc3)sc2c1`, for which the Potency was 3.16 µM (active). Still for that read-out and setting: under `Nc1ccc(OC(=O)Nc2ccc(O)cc2)cc1` stands 12.6 µM (active); under `NC(=Nc1nc(-c2ccccn2)cc2ccccc12)c1ccccn1`, 0.0398 µM (active).
